Test results taken from PubChem BioAssay AID2284368 (EPA ToxCast).
Results filed as inconclusive are left out. Activity calls are given as the source filed them. How the source made its calls: active means hit-call score of the fitted dose curve at least 0.9, where 1 is the maximum; inconclusive means response in the unintended direction; inactive means score below 0.9.

Each compound was assayed against Estrogen receptor (Homo sapiens) (UniProt P03372) (assay: ATG_hERa_EcoTox2: Attagene TRANS-FACTORIAL EcoTox-2 HepG2 Assay for human Estrogen Receptor (ER)).
Procedure: ATG_EcoTox2 is a cell-based, multiplexed assay created by modifying the existing Attagene TRANS-FACTORIAL system to include a panel of nuclear receptors from some or all the following species: human (Homo sapiens), african clawed frog (Xenopus laevis), rainbow trout (Oncorhynchus mykiss), japanese medaka (Oryzias latipes), and zebrafish (Danio rerio). The ECOTOX2-FACTORIAL format uses HepG2, a human liver cell line, with measurements taken at 24 hours after chemical dosing in a 24-well plate. ATG_hERa_EcoTox2 is one of 29 assay components measured or calculated from the ATG_EcoTox2 assay. It is designed to make measurements of mRNA induction, a form of inducible reporter, as detected with fluorescence intensity signals by Reverse transcription polymerase chain reaction (RT-PCR) and Capillary electrophoresis technology.The assay endpoint ATG_hERa_EcoTox2 was analyzed in the positive analysis fitting direction relative to DMSO as the negative control and baseline of activity. Using a type of inducible reporter, measures of mRNA for gain-of-signal activity can be used to understand the reporter gene at the transcription factor-level as they relate to the gene ER. Furthermore, this assay endpoint can be referred to as a primary readout, because this assay has produced multiple assay endpoints where this one serves a reporter gene function. To generalize the intended target to other relatable targets, this assay endpoint is annotated to the nuclear receptor intended target family, where the subfamily is steroidal.
Human liver HepG2 cells are transiently transfected with multiple reporter transcription units (MRTUs) in 6-well plates using FuGene 6 reagent (Roche; 3 ml FuGene/1 mg DNA). The MRTU constructs are regulated by a cis-regulating element (promoter). Each RTU expresses a GAL4-UAS that regulates the transcription of a nearby target reporter gene sequence. A major difference between the CIS and TRANS system is that in CIS activities of endogenous TFs are measured, whereas the TRANS assay evaluates changes in activities of exogenous, chimeric NR-Gal4 proteins. […] At the end of 24 hour incubation, total RNA was isolated using TriZol reagent (Invitrogen). The isolated RNA is then reverse-transcribed using oligo(dT) primer and Mo-MLV reverse transcriptase (Invitrogen) with DNAse I (Ambion) treatment for 30 min. The one-tenth of the produced cDNA was amplified by PCR using Taq DNA polymerase (Invitrogen) and two reporter sequence-specific primers. […] The fragments were purified using Qiaquick PCR columns (Qiagen), analyzed on an ABI 3130xL genetic analyzer (Applied Biosystems) with peak positions identified by using a set of X-rhodamine (ROX)-labeled MapMarker1000 molecular weight standards (BioVentures). […]

Chain of Estrogen receptor (Homo sapiens) (P03372 whole entry, looked up): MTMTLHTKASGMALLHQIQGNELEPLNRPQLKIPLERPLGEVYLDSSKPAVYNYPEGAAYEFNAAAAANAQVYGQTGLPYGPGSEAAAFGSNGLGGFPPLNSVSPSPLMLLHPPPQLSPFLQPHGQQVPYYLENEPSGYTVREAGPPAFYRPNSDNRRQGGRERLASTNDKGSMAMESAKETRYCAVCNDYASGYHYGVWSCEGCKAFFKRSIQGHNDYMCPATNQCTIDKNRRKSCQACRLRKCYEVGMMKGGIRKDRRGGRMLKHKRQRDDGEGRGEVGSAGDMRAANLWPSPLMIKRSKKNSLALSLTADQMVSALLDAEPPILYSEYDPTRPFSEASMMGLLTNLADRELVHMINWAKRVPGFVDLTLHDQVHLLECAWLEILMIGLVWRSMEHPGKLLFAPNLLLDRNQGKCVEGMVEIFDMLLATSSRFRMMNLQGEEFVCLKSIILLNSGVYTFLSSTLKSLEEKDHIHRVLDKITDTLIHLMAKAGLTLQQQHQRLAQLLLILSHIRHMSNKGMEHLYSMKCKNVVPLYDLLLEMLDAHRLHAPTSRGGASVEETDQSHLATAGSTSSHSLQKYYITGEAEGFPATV

How did the outcome turn out when `[Cl][Sn]([c]1ccccc1)([c]1ccccc1)[c]1ccccc1` was run?
Its outcome is “inactive”.

`CCCCOCN(C(=O)CCl)c1c(CC)cccc1CC` was tested. Which outcome did it give?
The outcome was “inactive”.

Which AC50 does the source give for `O=S(=O)(O)C(F)(F)C(F)(F)C(F)(F)C(F)(F)C(F)(F)C(F)(F)F` here?
The AC50 was 50 µM (active).

How did the AC50 turn out when `O=P(Oc1ccccc1)(Oc1ccccc1)Oc1ccccc1` was run?
Its AC50 is 3.41 µM (active).
